Calls of active or inactive are those of the source.

For assay [1], the system named is Plasmodium falciparum Sir2 (PF13_0152, Sir2A). The assay is described as follows: Plasmodium falciparum Sir2A binding compounds – biochemical, small-molecule microarray, 635 nm fluorescence, primary screen (AID 1098).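 Further: score merges spot fluorescence intensity with its signal-to-noise ratio.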 To be noted: fluorescence 635 nm, higher = more signal.
Assay [2] is described as follows: probe aDKK1 binding to arrayed compounds – biochemical, biotinylated probe, 635/667 nm fluorescence, primary screen (AID 1099).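 Further: score merges 667nm spot fluorescence with signal to noise across triplicate slides; reference of the scale not given here.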 To be noted: small-molecule microarray, higher = more signal.
A short description of assay [3]: probe aCHRDL2 binding to arrayed compounds – biochemical, biotinylated probe, 635/667 nm fluorescence, primary screen (AID 1100). To be noted: small-molecule microarray, higher = more signal.
Assay [4] can be described thus: change in splice reporter luminescence, either direction, cell-based, HEK293, spliceosome inhibition project, primary screen (AID 1101).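 Further: HEK293 cells carrying a splicing-competent luciferase reporter gene; test concentration not given here.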 To be noted: HEK293 splicing luciferase reporter, 24 h, higher = more signal, called active from +8 up or from −8 down. Background: Reporter assays use an easily measured gene product as a stand-in for the process of interest.
In assay [5] the target is Fibroblast growth factor 10 (Homo sapiens) (UniProt O15520). The assay is described as follows: compounds binding fibroblast growth factor 10 – biochemical, small-molecule microarray, 635 nm fluorescence, primary screen (AID 1102). To be noted: FGF10 binding, fluorescence 635 nm, higher = more signal.
The subject of assay [6] is glycogen synthase kinase-3 (GSK3A per assay name; protocol says GSK3B). The assay is described as follows: compounds binding glycogen synthase kinase-3 – biochemical, small-molecule microarray, 635 nm fluorescence, GSK3A, primary screen (AID 1103). Further: the record names both GSK3A and GSK3B. To be noted: fluorescence 635 nm, higher = more signal.
Assay [7] addresses Epidermal growth factor receptor (Homo sapiens) (UniProt P00533). Nature of the assay: compounds binding epidermal growth factor receptor – biochemical, small-molecule microarray, 635 nm fluorescence, primary screen (AID 1104).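 Further: score merges 667 nm emission intensity with spot signal to noise over triplicate slides.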 To be noted: EGFR binding, higher = more signal.
In assay [8] the target is Follistatin-related protein 3 (Homo sapiens) (UniProt O95633). The assay is described as follows: compounds binding follistatin-related protein 3 – biochemical, small-molecule microarray, 635 nm fluorescence, primary screen (AID 1105).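 Further: score merges emission near 667 nm and signal to noise per printed spot across three slides.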 To be noted: FSTL3 binding, higher = more signal.
For assay [9], the target named is Dickkopf-related protein 1 (Homo sapiens) (UniProt O94907). The assay is described as follows: small molecules binding DKK1 protein – biochemical, small-molecule microarray, 635 nm fluorescence scan, primary screen (AID 1106).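 Further: score merges emission near 667 nm with signal to noise over three replicate slides.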 To be noted: higher = more signal.
Assay [10] relates to Inhibin beta A chain (activin A). The assay is described as follows: small molecules binding activin A – biochemical, small-molecule microarray, 635 nm fluorescence scan, primary screen (AID 1107).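 Further: mouse activin A protein probed at 4.33 µg/mL on printed slides; score merges bound-protein fluorescence near 667 nm with spot signal-to-noise.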 To be noted: INHBA, higher = more signal.

Sequence of Dickkopf-related protein 1 (Homo sapiens) (O94907 whole entry, looked up): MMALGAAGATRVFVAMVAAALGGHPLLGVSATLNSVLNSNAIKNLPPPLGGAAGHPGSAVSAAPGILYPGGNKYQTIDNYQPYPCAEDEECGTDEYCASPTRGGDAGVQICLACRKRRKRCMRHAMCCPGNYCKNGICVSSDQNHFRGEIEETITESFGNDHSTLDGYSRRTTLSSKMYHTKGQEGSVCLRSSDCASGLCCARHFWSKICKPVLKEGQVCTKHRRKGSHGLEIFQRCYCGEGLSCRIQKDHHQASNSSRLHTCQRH
Sequence of Fibroblast growth factor 10 (Homo sapiens) (O15520 whole entry, looked up): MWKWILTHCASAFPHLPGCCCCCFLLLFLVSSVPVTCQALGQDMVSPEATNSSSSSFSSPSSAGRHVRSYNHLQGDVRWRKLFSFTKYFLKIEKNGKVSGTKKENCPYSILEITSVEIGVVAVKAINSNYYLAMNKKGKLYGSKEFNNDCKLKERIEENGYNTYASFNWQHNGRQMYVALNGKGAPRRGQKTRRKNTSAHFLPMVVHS
Sequence of Epidermal growth factor receptor (Homo sapiens) (P00533 whole entry, looked up): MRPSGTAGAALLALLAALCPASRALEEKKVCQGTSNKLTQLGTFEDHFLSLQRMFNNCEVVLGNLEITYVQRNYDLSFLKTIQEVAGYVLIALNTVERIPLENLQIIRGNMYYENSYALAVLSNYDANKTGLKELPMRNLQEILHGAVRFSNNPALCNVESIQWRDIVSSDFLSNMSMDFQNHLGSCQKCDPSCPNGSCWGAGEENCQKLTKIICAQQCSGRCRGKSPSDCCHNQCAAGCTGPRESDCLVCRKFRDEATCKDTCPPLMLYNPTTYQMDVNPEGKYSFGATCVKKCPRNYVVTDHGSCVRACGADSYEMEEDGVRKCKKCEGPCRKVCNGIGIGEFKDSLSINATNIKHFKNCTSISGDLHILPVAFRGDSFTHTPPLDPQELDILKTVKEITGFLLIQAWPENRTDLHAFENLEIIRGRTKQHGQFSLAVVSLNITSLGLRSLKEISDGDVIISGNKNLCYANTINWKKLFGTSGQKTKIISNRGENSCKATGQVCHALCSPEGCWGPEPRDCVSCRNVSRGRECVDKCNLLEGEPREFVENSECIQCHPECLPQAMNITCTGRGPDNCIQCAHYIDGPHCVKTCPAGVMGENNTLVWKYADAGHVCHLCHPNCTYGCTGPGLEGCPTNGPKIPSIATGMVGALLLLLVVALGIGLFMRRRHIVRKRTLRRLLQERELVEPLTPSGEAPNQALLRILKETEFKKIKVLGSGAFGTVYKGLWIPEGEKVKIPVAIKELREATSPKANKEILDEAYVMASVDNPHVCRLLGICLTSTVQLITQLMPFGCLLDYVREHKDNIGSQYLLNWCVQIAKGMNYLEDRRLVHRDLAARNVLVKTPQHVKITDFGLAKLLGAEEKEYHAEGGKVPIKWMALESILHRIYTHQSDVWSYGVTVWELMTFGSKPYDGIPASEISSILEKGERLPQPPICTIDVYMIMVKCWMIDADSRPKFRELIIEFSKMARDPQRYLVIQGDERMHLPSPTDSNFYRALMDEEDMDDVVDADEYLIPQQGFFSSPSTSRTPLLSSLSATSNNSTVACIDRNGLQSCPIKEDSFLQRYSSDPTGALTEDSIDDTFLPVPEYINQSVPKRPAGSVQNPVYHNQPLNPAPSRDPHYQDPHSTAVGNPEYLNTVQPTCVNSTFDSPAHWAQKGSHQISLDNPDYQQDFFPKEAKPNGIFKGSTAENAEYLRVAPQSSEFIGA
Sequence of Follistatin-related protein 3 (Homo sapiens) (O95633 whole entry, looked up): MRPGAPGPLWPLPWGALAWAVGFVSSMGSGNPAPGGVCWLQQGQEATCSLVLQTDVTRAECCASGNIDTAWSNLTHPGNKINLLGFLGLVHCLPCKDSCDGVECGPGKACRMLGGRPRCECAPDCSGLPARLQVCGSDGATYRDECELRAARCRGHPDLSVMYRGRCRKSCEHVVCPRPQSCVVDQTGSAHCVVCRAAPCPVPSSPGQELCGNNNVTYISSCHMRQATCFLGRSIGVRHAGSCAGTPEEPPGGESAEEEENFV

With `COC(=O)[C@@]1(CCC(=O)OC(C)(C)C)N=C(c2ccc(OCCCO)cc2)O[C@H]1c1ccccc1N=[N+]=[N-]`, the composite z-score in assay [1] is 1.13; in assay [2], 0.255; in assay [3] it was 0.662; in [5], -0.113; in assay [6], -0.0727; in assay [7], -0.336. For the same compound, the composite z-score in assay [8] turned out to be 0.542; in assay [9], 0.0186; in [10], 0.431. For the same compound, the z-score in assay [4] was 2.6 (inactive).

With `OCCCC1=CC(c2cccs2)N(Cc2cc3c(cc2Br)OCO3)CC1` (stereo not given), the composite z-score in [1] was 0.725; in assay [2], -0.16; in [3] it was 0.197; in [5] it was 0.21; in assay [6], -0.0247; in assay [7], -0.275. Also, the results for the composite z-score in assay [8], in assay [9] and in [10] were -0.0688, 0.211 and 1.01, respectively. For the same compound, the z-score in assay [4] was -0.252 (inactive).

Turning to `COc1ccc([Si](C)(C)[C@@H]2[C@@H](CC(=O)N3CCC[C@H]3CO)O[C@]3(C(=O)N(c4ccccc4)c4ccccc43)[C@H]2C)cc1`, the composite z-score in assay [1] was 0.977; in assay [2], 0.0231; in assay [3] it was -0.169; in assay [5], 0.613; in [6] it was 1.23; in [7], 0.501. Further, the composite z-score in [8] turned out to be 1.4; in [9] it was 0.85; in [10], 0.748. Moreover, in [4], the z-score was -2.29 (inactive).

As for `O=C(OCc1ccccc1)C1=CCC2c3[nH]c4ccccc4c3C(=O)C1N2S(=O)(=O)c1ccccc1[N+](=O)[O-]` (stereo not given), the composite z-score in [1] was 1.42; in assay [2], 0.332; in [3] it was 0.381; in assay [5], 1.33; in assay [6], 1.32; in assay [7], 0.727. The composite z-score in assay [8] worked out at 1.42; in assay [9] it was 0.109; in assay [10] it was 0.618. In addition, the z-score in [4] is -0.00197 (inactive).

Consider `O=C1C[C@@](C(=O)NCC(F)(F)F)(c2ccc([N+](=O)[O-])cc2)[C@@H](c2ccc(CO)cc2I)N1C1CCCCC1`, for which the composite z-score amounted to 0.47 in [1]; 0.0918 in [2]; 0.574 in [3]; 1.09 in assay [5]; 1.18 in assay [6]; 0.515 in assay [7]. In addition, the composite z-score in [8] was 0.995; in [9] it was 0.155; in assay [10], 0.539. Besides, in [4], the z-score is 0.0169 (inactive).

As to `CO[C@H]1O[C@H](CO)[C@@H](OC(=O)Nc2ccc(Oc3ccccc3)cc2)[C@H](OC(=O)Nc2ccc3c(c2)OCO3)[C@H]1OC(=O)Nc1ccc2c(c1)OCO2`, the composite z-score in [1] worked out at 1.26; in [2], 0.86; in assay [3], 0.992; in assay [5], 1.33; in assay [6], 1.31; in assay [7], 0.318. Also, the composite z-score in [8] came out at 1.2; in [9], 0.612; in [10] it was 0.944. Besides, the z-score in [4] is -1.61 (inactive).

In the case of `CC(C)N1C(=O)[C@@]2(Cc3ccccc31)c1ccccc1C(=O)N(Cc1ccccc1Cl)[C@H]2c1ccc(CO)cc1`, the composite z-score is 0.465 in assay [1]; -0.0724 in [2]; 0.621 in assay [3]; -1 in assay [5]; -1.24 in assay [6]; -1.25 in assay [7]. Also, the composite z-score in assay [8] was -0.785; in [9] it was -0.979; in assay [10], 0.781. Further, in assay [4], the z-score is -1 (inactive).

Consider `COc1cc(COC(C)=O)ccc1OC(C)=O`, for which the composite z-score in assay [1] turned out to be 0.0968; in assay [2] it was 1.85; in assay [3], 0.285; in assay [5] it was 0.301; in assay [6] it was 0.578; in assay [7], 1.04. The values for the composite z-score in assay [8], in assay [9] and in assay [10] were 0.505, 1.17 and 0.47, respectively. For the same compound, in assay [4], the z-score is -0.309 (inactive).

Take `[N-]=[N+]=NCc1ccccc1[C@@H]1OC(c2ccc(OCCCO)cc2)=N[C@]1(Cc1ccccc1)C(N)=O`: the composite z-score in assay [1] was 1.01; in [2], 0.758; in [3] it was 0.864; in assay [5], 1.42; in assay [6], 1.3; in [7] it was -0.592. The composite z-score in assay [8] was 0.881; in [9], -0.117; in assay [10] it was 0.857. For the same compound, the z-score in assay [4] was -1.16 (inactive).

As to `COc1ccc(C#Cc2ccc3c(c2)[C@]2(C(=O)N3)[C@H](C(=O)Nc3nc4ccccc4s3)[C@H]3C(=O)O[C@H](c4ccccc4)[C@H](c4ccccc4)N3[C@@H]2c2ccc(O)cc2)cc1`, the composite z-score in [1] amounted to 1.15; in assay [2] it was 1.06; in assay [3] it was 0.144; in assay [5], 1.43; in assay [6], 1.25; in assay [7] it was 0.516. The composite z-score was 1.48 in [8], 0.63 in assay [9] and 1.09 in assay [10]. Besides, the z-score in [4] is -0.444 (inactive).

Regarding `Cc1ccc(S[C@]2(C(=O)O)CC(=O)N(C(C)C)[C@@H]2c2ccc(CO)cc2I)cc1`, the composite z-score is 1.33 in assay [1]; 0.831 in [2]; 1.18 in assay [3]; 0.0877 in assay [5]; 0.511 in [6]; -0.645 in assay [7]. The composite z-score in assay [8] is 0.315; in [9], -0.27; in assay [10], 1.33. Also, the z-score in assay [4] was -2.55 (inactive).

With `COc1cc(Br)cc(C(O)C2C=CC3C(=O)N(C)C(=O)C3N2N2CCCCC2)c1OC` (stereo not given), the composite z-score was 0.787 in assay [1]; 0.655 in assay [2]; 0.895 in assay [3]; -0.582 in assay [5]; -0.524 in assay [6]; -1.23 in [7]. The composite z-score in assay [8] is -1.06; in assay [9], -1.26; in [10], 0.613. In assay [4], the z-score was 1.09 (inactive).

As for `CN(C)C(=O)[C@]1(Cc2ccccc2N=[N+]=[N-])N=C(c2ccc(OCCCO)cc2)O[C@@H]1c1ccccc1N=[N+]=[N-]`, the composite z-score in assay [1] was 1.11; in [2], 1.72; in assay [3], 1.01; in assay [5], 0.885; in assay [6], -0.0929; in assay [7], 0.405. In addition, the composite z-score in assay [8] came out at 1.3; in assay [9], 0.172; in assay [10] it was 1.14. In addition, the z-score in assay [4] is -0.727 (inactive).

Consider `C=CCNC(=O)[C@H]1[C@@H]2C(=O)O[C@@H](c3ccccc3)[C@@H](c3ccccc3)N2[C@@H](c2ccccc2OCCO)[C@]12C(=O)Nc1ccc(C#CCCO)cc12`, for which the composite z-score was 0.932 in [1]; -0.0856 in assay [2]; 0.784 in [3]; 1.66 in [5]; -1.03 in assay [6]; -0.281 in assay [7]. The composite z-score turned out to be 0.229 in [8], 1.97 in [9] and 0.479 in assay [10]. Also, the z-score in [4] was -0.411 (inactive).

As for `COc1cc2c(cc1OC)CN(C(=O)[C@@H]1[C@H]3C(=O)O[C@H](c4ccccc4)[C@H](c4ccccc4)N3[C@H](c3ccc(O)cc3)[C@@]13C(=O)Nc1ccccc13)CC2`, the composite z-score was 1.66 in assay [1]; -0.22 in assay [2]; 0.104 in [3]; 0.397 in assay [5]; 1 in assay [6]; -0.0444 in assay [7]. For the same compound, the values for the composite z-score in [8], in assay [9] and in assay [10] were 0.346, 0.27 and -0.131, respectively. Further, in [4], the z-score was -0.764 (inactive).

With `O=C1C2C=CC(C(O)CCc3ccccc3)N(Nc3ccccc3F)C2C(=O)N1c1ccccc1` (stereo not given), the composite z-score in assay [1] was found to be 1.17; in [2] it was 0.909; in assay [3] it was 1.09; in assay [5], 1.25; in [6] it was 1.31; in assay [7], 0.359. Besides, the composite z-score in assay [8] is 1.31; in [9], -0.242; in [10] it was 1.04. Moreover, in assay [4], the z-score is -0.0383 (inactive).
